Compounds without any hit were thinned out: in the full panel of roughly 83,000, 20% have a hit.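 Percent growth is the endpoint: 0 to 100 indicates growth inhibition (40 means 60% inhibition), 0 means no net growth, and negative values indicate cell death.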 Active and inactive are the calls of the source. The calls were made as follows: active = growth percent below 10; inactive = the rest.
What was measured:
Test in all cases: NCI-60 one-dose screen, 48 h (100 = growth as untreated, 0 = no growth, -100 = all killed)
[1] = test system: NCI-H23 lung; settings: 10 µM unless noted
[2] = test system: DU-145 prostate; settings: 10 µM unless noted
[3] = test system: MDA-MB-231 breast; settings: 10 µM unless noted
[4] = test system: SF-268 CNS; settings: 10 µM unless noted
[5] = test system: SF-539 CNS; settings: 10 µM unless noted
[6] = test system: M14 melanoma; settings: 10 µM unless noted
[7] = test system: HCT-15 colon; settings: 10 µM
[8] = test system: HT29 colon; settings: 10 µM unless noted
[9] = test system: SNB-75 CNS; settings: 10 µM unless noted
[10] = test system: PC-3 prostate; settings: 10 µM unless noted
[11] = test system: UACC-62 melanoma; settings: 10 µM unless noted
[12] = test system: SK-MEL-28 melanoma; settings: 10 µM unless noted
[13] = test system: SN12C renal; settings: 10 µM unless noted
[14] = test system: ACHN renal; settings: 10 µM unless noted
[15] = test system: OVCAR-8 ovarian; settings: 10 µM unless noted
[16] = test system: OVCAR-5 ovarian; settings: 10 µM unless noted
[17] = test system: NCI/ADR-RES ovarian; settings: 10 µM unless noted
[18] = test system: MDA-MB-435 melanoma; settings: 10 µM unless noted
[19] = test system: HCT-116 colon; settings: 10 µM unless noted
[20] = test system: KM12 colon; settings: 10 µM unless noted

Measured: growth

CC(=O)O[C@H]1CCC2(C)C(=CCC3C2CCC2(C)/C(=N/OC(=O)c4ccc(N(CCCl)CCCl)cc4)CCC32)C1 (stereo partly specified)
inactive: [1] 45.8% | [2] 78.7% | [3] 40.5% | [5] 51.5% | [6] 59.4% | [7] 55.2% | [8] 32.6% | [9] 22.5% | [10] 47.8% | [11] 68.4% | [12] 81.8% | [13] 47.3% | [14] 46.4% | [15] 56.4% | [16] 81.7% | [17] 44% | [18] 47.1% | [20] 47.6%
active: [4] 5.4% | [19] 9.02%

Nc1c(Br)cc([N+](=O)[O-])cc1[N+](=O)[O-]
inactive: [1] 98.4% | [2] 101% | [3] 105% | [4] 97.7% | [5] 110% | [6] 113% | [7] 114% | [8] 103% | [9] 99.2% | [10] 102% | [11] 101% | [12] 116% | [13] 104% | [14] 125% | [15] 98% | [16] 106% | [17] 105% | [18] 112% | [19] 108% | [20] 105%

O=C(CF)N(O)c1ccc(/C=C/c2ccccc2)cc1
active: [2] 1.13%
inactive: [1] 60.7% | [3] 73.4% | [4] 42.5% | [5] 36.2% | [6] 43.2% | [7] 66.6% | [8] 57.6% | [9] 70.9% | [10] 62.3% | [11] 23.4% | [12] 99.9% | [13] 26.6% | [14] 13.9% | [15] 39.9% | [16] 82.6% | [17] 44.1% | [18] 72.3% | [19] 11.5% | [20] 69.5%

COc1cc(/C=C\c2cc(OC)c(OC)c(OC)c2)cc(N/C=C\C(=O)c2ccc(OC(F)(F)F)cc2)c1OC
active: [3] -16.9% | [5] -31.5% | [6] -4.87% | [7] 9.36% | [8] -36.6% | [9] -8.84% | [17] 5.87% | [18] -42.2% | [19] 8.14%
inactive: [1] 26.2% | [2] 14.4% | [4] 41.7% | [10] 42.6% | [12] 62.2% | [13] 36.5% | [14] 43% | [15] 30% | [16] 44.2% | [20] 16.6%

CC(/C=N/N=C(N)N)=N\N=C(N)N
inactive: [1] 68.9% | [2] 65.5% | [3] 80.2% | [4] 50.3% | [5] 51.9% | [6] 80.3% | [7] 100% | [8] 65.9% | [9] 63.7% | [10] 101% | [11] 86.7% | [12] 87.1% | [13] 74.2% | [14] 80.9% | [15] 58.4% | [16] 82.1% | [17] 24.9% | [18] 89.2% | [19] 49% | [20] 40.9%

CC[CH2][Pb]([CH2]CC)([CH2]CC)[O]C(=O)C(F)(F)F
active: [1] -46.4% | [2] -100% | [3] -50.3% | [4] -82.3% | [5] -99.2% | [6] -91.6% | [7] -88.2% | [8] -61.5% | [9] -99.9% | [11] -83.2% | [12] -97.2% | [13] -79.3% | [14] -100% | [15] -69.4% | [16] -99% | [17] -36.6% | [18] -97.1% | [19] -95% | [20] -88.2%

CCOc1cc(C=C(C#N)C#N)cc(Br)c1O
inactive: [1] 99% | [2] 103% | [3] 109% | [4] 95.6% | [5] 99.5% | [6] 98% | [7] 102% | [8] 92.5% | [9] 83.5% | [10] 98.4% | [11] 105% | [12] 109% | [13] 106% | [14] 106% | [15] 102% | [16] 108% | [17] 104% | [18] 101% | [19] 99.2% | [20] 103%

O1[As]2O[As]3O[As]1O[As](O2)O3
active: [1] 6.46% | [3] -22.8% | [4] 5.42% | [5] -4.27% | [6] -24.2% | [7] -23.4% | [8] -21.1% | [9] -0.103% | [11] -53.3% | [12] -17.6% | [13] 4.31% | [15] 4.6% | [19] -10.3%
inactive: [10] 10.7% | [14] 28% | [16] 18.7% | [17] 13.8% | [18] 14.1% | [20] 39%

c1cnc2c(c1)ccc1ncccc12
inactive: [1] 121% | [2] 107% | [3] 108% | [4] 96.4% | [5] 106% | [6] 91% | [7] 110% | [8] 109% | [9] 97.8% | [11] 94.6% | [12] 205% | [13] 95.3% | [14] 90.7% | [15] 94.4% | [16] 148% | [17] 78.4% | [18] 113% | [19] 89.8% | [20] 107%

Cc1ccc2oc(=O)c3c(c2c1)OC(N)=C(C#N)C3c1ccco1 (stereo unspecified)
inactive: [1] 98.3% | [2] 103% | [3] 103% | [4] 101% | [5] 101% | [6] 99.8% | [7] 103% | [8] 108% | [9] 96.2% | [10] 95.9% | [11] 95.9% | [12] 113% | [13] 101% | [14] 101% | [15] 101% | [16] 102% | [17] 102% | [18] 105% | [19] 99.9% | [20] 98.9%

O=C1NC2(CCNCC2)Nc2ccccc21
inactive: [1] 100% | [2] 108% | [3] 120% | [4] 106% | [5] 114% | [6] 100% | [7] 113% | [8] 98.2% | [9] 82.8% | [10] 88.5% | [11] 96.1% | [12] 116% | [13] 99.1% | [14] 110% | [15] 84.4% | [16] 115% | [17] 109% | [18] 104% | [19] 100% | [20] 105%

CCCCCN(CCCCC)CC(O)c1ccc(C)c(Cl)c1 (stereo unspecified)
inactive: [1] 89.3% | [2] 118% | [3] 97.4% | [4] 106% | [5] 101% | [6] 96% | [7] 99.9% | [8] 79% | [9] 90.9% | [10] 91.8% | [11] 90.5% | [12] 96.6% | [13] 101% | [14] 92.7% | [15] 102% | [16] 83.8% | [17] 104% | [18] 104% | [19] 82.1% | [20] 105%

CC(C)CCC[C@@H](C)[C@H]1CC[C@H]2[C@@H]3CC=C4C[C@@H](OC(=O)Cc5ccc(N(CCCl)CCCl)cc5)CC[C@]4(C)[C@H]3CC[C@]12C
inactive: [1] 107% | [2] 116% | [3] 101% | [4] 108% | [5] 94.1% | [6] 108% | [7] 108% | [8] 107% | [9] 103% | [10] 99.5% | [11] 94.4% | [12] 111% | [13] 99.9% | [14] 100% | [15] 99.8% | [16] 98.2% | [17] 102% | [18] 113% | [19] 103% | [20] 109%

N#CC1c2ccccc2C=CN1C(=O)c1ccc(N(CCCl)CCCl)cc1 (stereo unspecified)
inactive: [1] 89.3% | [2] 111% | [3] 92.9% | [4] 95.9% | [5] 101% | [6] 116% | [7] 81.4% | [8] 98.7% | [9] 79.6% | [10] 81.1% | [11] 71.7% | [12] 94.6% | [13] 75.5% | [14] 86.9% | [15] 85.7% | [16] 98.6% | [17] 83.4% | [18] 79.4% | [19] 104% | [20] 98%

CC12CCC(=O)C=C1CCC1C2CCC2(C)C(C(=O)COC(=O)Cc3ccc(N(CCCl)CCCl)cc3)CCC12 (stereo unspecified)
inactive: [1] 94% | [2] 109% | [3] 108% | [4] 77.9% | [5] 63% | [6] 104% | [7] 86.2% | [8] 88.5% | [9] 83.3% | [10] 36.1% | [11] 66.3% | [12] 104% | [13] 73.2% | [14] 40.3% | [15] 79.1% | [16] 119% | [17] 91.8% | [18] 96.1% | [19] 82.4% | [20] 101%

O=C(O)c1nn(Cc2ccc(Cl)cc2)c2ccccc12
inactive: [1] 105% | [2] 120% | [3] 107% | [4] 109% | [5] 102% | [6] 107% | [7] 102% | [8] 118% | [9] 95.9% | [10] 98.7% | [11] 102% | [12] 119% | [13] 93.7% | [14] 117% | [15] 92.7% | [16] 108% | [17] 112% | [18] 116% | [19] 103% | [20] 109%
